Records with an inconclusive call do not appear. The source made the active and inactive calls. Calls follow the shape of the dose curve; as a rule, active = well fitted curve in the direction sought with a large enough effect; inconclusive = small, poorly fitted or top-dose-only effect, or another doubt; inactive = no such curve, though single readings can be large; an effect the other way counts as inactive or inconclusive.
Key:
[1] = P-glycoprotein substrates identified in KB-8-5-11 adenocarcinoma cell line, qHTS therapeutic library screen (AID 1346987); details: outcome: dose series up to 44.5 µM; also: series mostly up to about 44 µM; % is scaled to controls: 0 for no effect and ±100 for the full control effect; nearly all actives have a fitted effect of over 65% in size
Procedure, shortened: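 Steps: plate 500 KB-8-5-11 cells/well in DMEM + 10% FCS (colchicine removed); pin compounds in dose-response; incubate 72 h, 37 degree C, 5% CO2; add CellTiter-Glo, 5 min; read luminescence.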

[2] = NS1 protein of Zika virus - qHTS assay to identify small molecule inhibitors in human HEK 293 cells (AID 1347053);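 also: series mostly up to about 46 µM; plate controls were infected untreated cells for no effect and uninfected cells for full effect; nearly all actives have a fitted effect of over 55% in size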
Procedure, shortened: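 HEK 293 cells pretreated with compound for 1 h, then infected with ZIKV MR766 (MOI 0.5) for 24 h at 37 C. NS1 detected by TR-FRET with two anti-NS1 antibodies; normalized to uninfected (0%) and infected (100%) wells.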

[3] = qHTS of pediatric cancer cell lines to identify multiple opportunities for drug repurposing: Primary screen for TC32 cells (AID 1347089); also: % is scaled to controls: 0 for no effect and ±100 for the full control effect; nearly all actives have a fitted effect of over 60% in size
Procedure, shortened: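 In the primary qHTS, MIPE compounds were tested at 11 concentrations (0.78 nM to 46 µM) and NPC compounds at 8 (0.59 nM to 46 µM) on TC32 cells for 48 h. CellTiter-Glo luminescence gave viability.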

[4] = qHTS of pediatric cancer cell lines to identify multiple opportunities for drug repurposing: Primary screen for SJ-GBM2 cells (AID 1347091);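 also: plate controls were DMSO neutral control for no effect and bortezomib for full effect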
Procedure, shortened: (§1)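 Cell viability, CellTiter-Glo luminescence; 500-1,000 cells/well, 8- or 11-point titration, 48 h compound exposure at 37 degrees C, 5% CO2. Controls: DMSO neutral, bortezomib 2.3 µM final as positive.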

[5] = qHTS of pediatric cancer cell lines to identify multiple opportunities for drug repurposing: Primary screen for A673 cells (AID 1347092); also: % is scaled to controls: 0 for no effect and ±100 for the full control effect; nearly all actives have a fitted effect of over 45% in size
Procedure, shortened: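 48 h compound exposure, A673, 500-1,000 cells/well, 37 degrees C/5% CO2. MIPE: 11-point, 0.78 nM-46 µM; NPC: 8-point, 0.59 nM-46 µM (final). Readout CellTiter-Glo luminescence after 15 min RT.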

[6] = qHTS of pediatric cancer cell lines to identify multiple opportunities for drug repurposing: Primary screen for SK-N-MC cells (AID 1347093);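 also: series mostly up to about 46 µM; plate controls were DMSO neutral control for no effect and bortezomib for full effect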
Procedure, shortened: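 Metabolically active cells were quantified by ATP-dependent luminescence (CellTiter-Glo, 15 min at room temperature) following 48 h treatment. Cells had been plated at 500-1,000 per well and settled for 5 h beforehand.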

[7] = qHTS of pediatric cancer cell lines to identify multiple opportunities for drug repurposing: Primary screen for BT-37 cells (AID 1347094);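 also: series mostly up to about 57 µM; plate controls were DMSO for no effect and bortezomib for full effect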
Procedure, shortened: (§2)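 Plated cells (500-1,000 per well, growth media) were allowed to settle for 5 hours, treated with compound dilutions for 48 hours, then lysed with CellTiter-Glo for 15 min at room temperature before luminescence reading.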

[8] = qHTS of pediatric cancer cell lines to identify multiple opportunities for drug repurposing: Primary screen for NB-EBc1 cells (AID 1347095);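 also: plate controls were DMSO neutral control for no effect and bortezomib for full effect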
Procedure, shortened: as §2

[9] = qHTS of pediatric cancer cell lines to identify multiple opportunities for drug repurposing: Primary screen for DAOY cells (AID 1347090);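 also: series mostly up to about 46 µM; plate controls were DMSO for no effect and bortezomib for full effect; nearly all actives have a fitted effect of over 55% in size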
Procedure, shortened: as §1

CC(=O)Nc1cccc(O)c1
inactive: outcome [1] | outcome [2] | outcome [3] | outcome [4] | outcome [5] | Potency [6] | outcome [7] | outcome [8]

Cc1cccc(C)c1NC(=O)CC12CCCN1CCC2
inactive: outcome [1] | outcome [2] | outcome [3] | outcome [4] | outcome [5] | Potency [6] | outcome [7] | outcome [8]

C[C@]1(Cn2ccnn2)[C@H](C(=O)O)N2C(=O)C[C@H]2S1(=O)=O
inactive: outcome [1] | outcome [2] | outcome [3] | outcome [4] | outcome [5] | Potency [6] | outcome [7] | outcome [8]

O=S1(=O)OC(c2ccc(O)cc2)(c2ccc(O)cc2)c2ccccc21
inactive: outcome [1] | outcome [2] | outcome [3] | outcome [4] | outcome [5] | Potency [6] | outcome [7] | outcome [8]

CC(C(=O)O)c1ccc2c(c1)Cc1cccnc1O2 (configuration not stated)
inactive: outcome [1] | outcome [2] | outcome [3] | outcome [4] | Potency [6] | outcome [7] | outcome [8]

CC(O)CCCCn1c(=O)c2c(ncn2C)n(C)c1=O (configuration not stated)
inactive: outcome [1] | outcome [2] | outcome [3] | outcome [4] | outcome [5] | Potency [6] | outcome [7] | outcome [8]

CCOC(=O)[C@H](CCc1ccccc1)N[C@@H](C)C(=O)N1CCC[C@H]1C(=O)O
inactive: outcome [1] | outcome [2] | outcome [3] | outcome [4] | outcome [5] | Potency [6] | outcome [8]

C[N+]1(C)CCCC(OC(=O)C(O)(c2ccccc2)c2ccccc2)C1 (configuration not stated)
inactive: outcome [1] | outcome [2] | outcome [3] | outcome [4] | outcome [5] | Potency [6] | outcome [7] | outcome [8]

CC(=O)[C@@]1(O)CC[C@H]2[C@@H]3C[C@H](C)C4=CC(=O)C=C[C@]4(C)[C@@]3(F)[C@@H](O)C[C@@]21C
inactive: outcome [1] | outcome [2] | outcome [3] | outcome [4] | outcome [5] | Potency [6] | outcome [7] | outcome [8]

O=C1c2ccccc2S(=O)(=O)N1CCCCN1CCN(c2ncccn2)CC1
inactive: outcome [1] | outcome [2] | outcome [3] | outcome [4] | outcome [5] | Potency [6] | outcome [7] | outcome [8]

COC(=O)N/N=C/c1c[n+]([O-])c2ccccc2[n+]1[O-]
inactive: outcome [1] | outcome [2] | outcome [3] | outcome [4] | outcome [5] | Potency [6] | outcome [7] | outcome [8]

Nc1ccncc1N
inactive: outcome [1] | outcome [2] | outcome [9] | outcome [4] | outcome [5] | Potency [6] | outcome [7] | outcome [8]

CC1CCN(CCCC(=O)c2ccc(F)cc2)CC1
inactive: outcome [1] | outcome [2] | outcome [3] | outcome [4] | Potency [6] | outcome [7] | outcome [8]

CC1(C)S[C@@H]2[C@H](NC(=O)C(C(=O)O)c3ccccc3)C(=O)N2[C@H]1C(=O)O (some centres not stated)
inactive: outcome [1] | outcome [2] | outcome [9] | outcome [4] | outcome [5] | Potency [6] | outcome [7] | outcome [8]

CC(C)=CCC/C(C)=C/CO
inactive: outcome [1] | outcome [2] | outcome [9] | outcome [4] | outcome [5] | Potency [6] | outcome [7] | outcome [8]

Cc1c(NC(C)C)c(=O)n(-c2ccccc2)n1C
inactive: outcome [1] | outcome [2] | outcome [3] | outcome [4] | outcome [5] | Potency [6] | outcome [7] | outcome [8]

CCCNC(C)(C)COC(=O)c1ccccc1
inactive: outcome [1] | outcome [2] | outcome [3] | outcome [4] | outcome [5] | outcome [7] | outcome [8]

COc1ccc(O)cc1
inactive: outcome [1] | outcome [2] | outcome [9] | outcome [4] | Potency [6] | outcome [7] | outcome [8]

CCN[C@H]1CN(CCCOC)S(=O)(=O)c2sc(S(N)(=O)=O)cc21
inactive: outcome [1] | outcome [2] | outcome [9] | outcome [4] | outcome [5] | Potency [6] | outcome [7] | outcome [8]

CCN(CC)CC1CCCCN1CC(=O)N1c2ccccc2C(=O)Nc2cccnc21 (configuration not stated)
inactive: outcome [1] | outcome [2] | outcome [9] | outcome [4] | outcome [5] | Potency [6] | outcome [7] | outcome [8]

Nc1ncnc(Nc2ccccc2)n1
inactive: outcome [1] | outcome [2] | outcome [9] | outcome [4] | outcome [5] | Potency [6] | outcome [7] | outcome [8]

Cc1ccc2c(c1)c1c3n2CCNC3CCC1 (configuration not stated)
inactive: outcome [1] | outcome [2] | outcome [4] | outcome [5] | Potency [6] | outcome [7] | outcome [8]

Nc1c2c(nc3c1CCC3)CCCC2
inactive: outcome [1] | outcome [2] | outcome [9] | outcome [4] | outcome [5] | Potency [6] | outcome [7] | outcome [8]

CN1CCN(C(=O)C2CCCCC2)CC1
inactive: outcome [1] | outcome [2] | outcome [9] | outcome [4] | Potency [6] | outcome [7] | outcome [8]

CC(CSC(=O)c1ccccc1)C(=O)N1C[C@@H](Sc2ccccc2)C[C@H]1C(=O)O (some centres not stated)
inactive: outcome [1] | outcome [2] | outcome [4] | outcome [5] | Potency [6] | outcome [7] | outcome [8]

CCCCCCCCCCOc1cc2c(=O)c(C(=O)OCC)c[nH]c2cc1OCC
inactive: outcome [1] | activity change, negative = inhibition [2] -16.6% [at 4.81 µM] | activity change, negative = cytotoxic [9] -4.32% [at 4.84 µM] | activity change, negative = cytotoxic [4] 5.74% [at 4.84 µM] | activity change, negative = cytotoxic [5] -6.98% [at 4.84 µM] | activity change, negative = cytotoxic [6] -8.08% [at 4.84 µM] | activity change, negative = cytotoxic [7] 9.52% [at 6.03 µM] | activity change, negative = cytotoxic [8] 9.4% [at 4.84 µM]

Cc1cccc(Nc2ccccc2C(=O)O)c1C
inactive: outcome [1] | outcome [2] | outcome [9] | outcome [4] | outcome [5] | outcome [7] | outcome [8]

Reference: PubChem BioAssay (NCATS)
